Screening data (PubChem BioAssay)
An excerpt weighted towards active compounds, which were near 22% of everything screened.
CHX counter: counter-screen for Shiga toxin inhibitors: cycloheximide protein synthesis inhibition | 12% of 300,000 active | cell reporter, cycloheximide protein synthesis inhibition counterscreen | max response, %; in the data active means max response mostly above about 13%, no sharp cut-off; inactive means mostly below about 14%; further: read at 38.3 µM for the half of the compounds with a filed dose; 0% is about no effect
Pf growth 96h: P. falciparum growth inhibition at 96 hour, primary screen for plastid delayed-death inhibitors; P. falciparum luciferase reporter growth, 96 h; Potency, µM (highest dose often 28.7 µM), inactives show at the top dose activity change, negative = inhibition, usual class: inhibitors; 6.9% of 320,000 active; AID 504834; further: potency means the concentration at half of the fitted maximal effect; on the % scale 0 is the no-effect control and ±100 the full control effect
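Two-generation exposure (96 h) targets delayed-death phenotype. Reporter parasites carrying integrated firefly luciferase, in red cells at 2% hematocrit and 0.05% parasitemia final, kept at 37 C, 5% CO2; luminescence loss indicates inhibition.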
LmPK inh: blocks Leishmania mexicana pyruvate kinase activity; Q27686; purified LmPK, Kinase-Glo ATP luminescence, 1 h; Potency, µM (series often up to 57.5 µM), for the others: at the top dose activity change, negative = inhibition, usual class: inhibitors; 0.37% of 290,000 active; further: potency means the concentration at half of the fitted maximal effect; on the % scale 0 is the no-effect control and ±100 the full control effect
Target sequence (Q27686 whole entry, looked up): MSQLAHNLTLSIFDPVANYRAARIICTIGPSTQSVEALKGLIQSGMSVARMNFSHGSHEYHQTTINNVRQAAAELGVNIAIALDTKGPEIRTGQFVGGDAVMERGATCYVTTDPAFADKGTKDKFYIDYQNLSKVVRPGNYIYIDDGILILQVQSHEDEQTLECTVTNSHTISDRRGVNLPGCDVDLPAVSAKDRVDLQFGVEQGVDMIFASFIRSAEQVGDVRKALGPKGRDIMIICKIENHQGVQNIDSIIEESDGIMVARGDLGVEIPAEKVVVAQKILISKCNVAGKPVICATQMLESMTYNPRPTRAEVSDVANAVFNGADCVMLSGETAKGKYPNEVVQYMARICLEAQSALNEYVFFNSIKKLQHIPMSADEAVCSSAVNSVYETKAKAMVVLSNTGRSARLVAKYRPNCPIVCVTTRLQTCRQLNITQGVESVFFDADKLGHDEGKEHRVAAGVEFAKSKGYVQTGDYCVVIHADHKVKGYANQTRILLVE
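qHTS format; LmPK 0.1 nM; substrates PEP 0.5 mM and ADP 0.1 mM. One-hour room-temperature incubation, then coupled luciferase luminescence; 0.5 nM enzyme wells mark activation.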
Pf growth 48h: inhibits P. falciparum growth in the first generation, 48 h. P. falciparum luciferase growth in erythrocytes, 48 h. 5.9% of 310,000 active. AID 504832. Potency, µM (highest dose often 28.7 µM), for inactives: top-dose activity change, negative = inhibition, most hits filed as inhibitors; further: potency means the concentration at half of the fitted maximal effect; on the % scale 0 is the no-effect control and ±100 the full control effect
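Luminescence readout; reporter = integrated firefly luciferase in P. falciparum. RBC culture at 2% hematocrit, 0.1% parasitemia final, 37 C/5% CO2; decreased signal taken as growth inhibition.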
Shiga toxin inh: Shiga toxin inhibition. inhibition, % at 38.7 µM. Vero cells, Shiga toxin protein synthesis inhibition reporter. 9.2% of 290,000 active; in the data active means inhibition mostly above about 28%, no sharp cut-off; inactive means mostly below about 43%; further: 0% is about no effect
Starred values were filed as active, the others as inactive; ? = inconclusive; · = no result given; + = active, no number; [ ] = dose if it differs, or a comment. Unless noted, the call rests on the fitted dose curve; in most records, active means well fitted inhibition curve with a large enough effect; inconclusive means small, poorly fitted or top-dose-only effect, or another doubt; inactive means no such curve, though single readings can be large or run the other way.

SMILES	CHX counter	Pf growth 96h	LmPK inh	Pf growth 48h	Shiga toxin inh
CCN(CC)S(=O)(=O)c1ccc(Cl)c(C(=O)NCC2CCCO2)c1 (stereo not drawn)	-6	10µM*	4%	-5%	30
Cc1ccc(N2C(=O)N(CC(=O)Nc3ccc(C)c(C)c3)C(=O)C2C)cc1 (stereo not drawn)	·	-11%	·	12%	·
COc1ccc(C(=O)COc2ccc(F)cc2)c(O)c1	29*	118%	-2%	33%	69*
Cc1ccc(S(=O)(=O)/N=C(/Sc2ccccc2C(=O)O)c2ccccc2)cc1	-11	-5%	-2%	34%	-4
O=C(Nc1ccccc1)Nc1c(F)cccc1F	41*	77%	-10%	41%	43*
CC(=O)Nc1ccccc1C(=O)C(=O)Nc1ccc(C)c(F)c1	59*	?	9%	208%	103*
CCc1cc(C(=O)OC)c(NC(=O)CCCC(=O)O)s1	-1	48%	-4%	23%	-8
COC(=O)c1cc(-c2c(C)nn(-c3ccccc3)c2C)n[nH]1	26*	-6%	-7%	28%	58*
CCN(CC)C(=O)C1CCCN(c2ccc([N+](=O)[O-])cc2/C=N/NC(=O)c2cccc([N+](=O)[O-])c2)C1 (stereo not drawn)	-2	10µM*	3%	?	-3
CCN(CC)S(=O)(=O)c1ccc(C)c(C(=O)Oc2cccc(-c3cnc4ccccc4n3)c2)c1	4	-7%	0%	212%	11
O=c1nc(N/N=C/C=C/c2ccccc2)cn[nH]1	37*	?	?	72%	67*
COc1cc(-c2c(-c3cc(OC)c(OC)c(OC)c3)noc2C)ccc1F	-2	?	-5%	5%	3
Cc1ccc(N2C(=O)NC(=O)/C(=C\C=C\c3ccco3)C2=O)cc1	61*	33%	10%	9%	56*
CN1CCN(C(=O)c2cc(Cl)ccc2NC(=O)c2ccc(Cl)cc2Cl)CC1	-4	?	-18%	-12%	-4
CC(=O)Nc1ccc(-c2nnc(SCC(=O)c3ccc4c(c3)Cc3ccccc3-4)n2C)cc1	9	?	3%	?	21
O=C(COC(=O)CCS(=O)(=O)c1ccccc1)Nc1ccc(N2CCCCC2)cc1	·	38%	·	65%	·
COc1ccccc1N=c1oc2cc(O)ccc2cc1C(=O)NCC1CCCO1 (stereo not drawn)	17*	?	3%	?	12
Cc1c(C)n(Cc2ccc(F)cc2)c2ccc(C(=O)NCCCN3CCOCC3)cc12	-5	33%	1%	9.3µM*	-4
O=C(CN1CSCC1=O)N1CCN(S(=O)(=O)c2ccc(Cl)cc2)CC1	·	17%	·	-15%	·
O=C(CSc1nnc(NC(=O)c2ccccc2F)s1)Nc1ccccc1F	35*	21%	-11%	53%	70*
O=C(c1ccc2c3n(nc2c1)-c1ccc(Cl)cc1CO3)N1CCOCC1	21*	173%	16µM*	122%	56*
CSCCC(NC(=O)c1ccco1)C(=O)N1CC=C(c2ccccc2)CC1 (stereo not drawn)	13	-20%	-5%	-16%	-3
Cc1ccc2c(c1)N(CC(=O)N1CCCCCC1)C(=O)CO2	-2	·	2%	6%	14
COc1ccc(NC(=O)CC23CC4CC(CC(C4)C2)C3)cn1	-6	0%	6%	-17%	-26
COc1ccc(N2C(=O)/C(=C\c3ccco3)N=C2SCC(=O)N(C(C)C)C(C)C)cc1Cl	10	?	3%	10µM*	2
SMILES	CHX counter	Pf growth 96h	LmPK inh	Pf growth 48h	Shiga toxin inh
O=C(NCCC1CCCCN1S(=O)(=O)c1ccccc1)C(=O)NCc1cccnc1 (stereo not drawn)	·	?	·	0%	·
CCn1nc(C)cc1C(=O)n1nc(C)c(Sc2ncccn2)c1C	-1	7%	0%	24%	-4
COc1cccc(NC(=O)CCSc2ccc(C)cc2)c1	9	51%	0%	19%	25
COc1ccc(-c2nsc(C(=O)N(c3ccc(F)cc3)C(C(=O)NC3CCCC3)c3ccc(OC)cc3)c2N)cc1 (stereo not drawn)	-6	·	-6%	2.6µM*	-2
COc1cccc(NC(=O)CSc2nc3ccccc3c(=O)n2C)c1	-4	?	1%	12µM*	-10
Cc1cc(O)c(C=Nc2ccc(Cl)cn2)c(=O)o1	-1	-1%	8%	·	9
COC(=O)c1cc(NC(=O)c2ccc(C)cc2)c(=O)oc1C	25*	85%	-11%	39%	43
COc1ccc(-n2nc(C(=O)NCC(=O)N3CCCC3)c3ccccc3c2=O)cc1Cl	-2	?	-2%	0%	2
COc1ccc(-c2cn3cccnc3n2)cc1Br	15*	22%	-16%	55%	99*
O=C(NCCCN1CCOCC1)c1ccc2c(c1)N(Cc1cccc(Cl)c1)C(=O)c1ccccc1S2=O (stereo not drawn)	-2	-7%	2%	12µM*	2
CCOC(=O)c1ccc(N2C(=O)C(O)=C(C(C)=O)C2c2ccccc2)cc1 (stereo not drawn)	-4	-9%	3%	-27%	3
Cc1ccc(SCCc2ccc(C)nc2)cc1	22*	-22%	-3%	42%	+
Cn1cccc1CNCC(O)c1ccccc1 (stereo not drawn)	1	35%	-2%	?	-8
NC(=O)CSc1nnc(SCc2ccc(F)cc2)s1	13	?	0%	24%	26
O=C(N/N=C/c1ccc(O)cc1)Nc1cccc2nsnc12	40*	49%	2%	4%	94*
O=[N+]([O-])c1ccc(N2CCN(CCOc3nonc3-c3ccccc3)CC2)c(Cl)c1	15	?	-1%	10%	-3
Cc1ccc(C(=O)c2coc3ccc(O)c(CN4CCN(C)CC4)c23)cc1	15*	32%	-4%	3.7µM*	73*
O=C(COC(=O)c1c(F)cccc1Cl)NC1CCCCC1	·	93%	·	114%	·
CCS(=O)(=O)NC(C)C(c1cccs1)N1CCN(c2ccc(OC)cc2)CC1 (stereo not drawn)	3	7%	9%[11.5 µM]	0%	-6
O=C(O)Cn1nc(-c2ccccc2)ccc1=O	-3	3.3µM*	-6%	-17%	-6
N=c1n(Cc2ccccc2)c2ccccc2n1Cc1ccccc1	-4	?	-7%	10µM*	-5
C#CCOCCOCCOCCNc1nc(N2CCN(C(=O)CCCCCCCCCCNC(=O)Cn3cc(CCCCCN)nn3)CC2)nc(N2CCN(C(=O)CCCCCCCCCCNC(=O)[C@H]([C@@H](C)CC)n3cc(CCCCCN)nn3)CC2)n1	·	?	·	10µM*	·
CCS(=O)(=O)c1nc(S(=O)(=O)c2ccc(C)cc2)c(NCCCN2CCOCC2)s1	0	?	-2%	?	-5
Cc1cc(C)c(C)c(S(=O)(=O)N2CCN(C(=O)c3ccccc3OCc3c(C)noc3C)CC2)c1C	·	13µM*	·	10µM*	·
Cc1ccc(S(=O)(=O)N2CCOCC2)cc1NC(=O)COC(=O)Cn1c(C)csc1=O	·	5%	·	-7%	·
CCC(C)c1ccc(Nc2ncccc2C#N)cc1 (stereo not drawn)	38*	396%	-10%	231%	69*
Cc1cc(NC(=O)c2c(Cl)cccc2Cl)no1	-2	-21%	6%	12%	-3
COc1ccc(C2C3C(C)=NN=C3CC(C)(O)C2C(C)=O)cc1 (stereo not drawn)	-6	0%	5%	-27%	11
